nsP2pro inh = Primary qHTS for inhibitors of NSP2Pro chikungunya virus (CHIKV); Potency, µM (doses to about 24.9 µM), actives largely listed as inhibitors; Polyprotein P1234 (Chikungunya virus (strain S27-African prototype)), Q8JUX6; 31,000 tested, 1.1% active; FRET peptide cleavage, nsP2pro, fluorescence 1 h; AID 1964107, 2024; also: nearly all actives have a fitted effect of over 60% in size
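Enzyme 150 nM, substrate 2.5 uM (both final); Tris-HCl 10 mM pH 8.0 + 0.01% Tween 20; cpd up to 25 uM, 7 pts; 15 min preinc., 1 h RT; fluorescence ex 525/em 598.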
nsP2 cell sec = Secondary cell base assay for inhibitors of NSP2Pro Chikungunya virus (CHIKV) | 450 tested, 10% active | shares compounds with nsP2pro inh | Potency, µM (highest dose often 51.1 µM), hits mostly inhibitors | cell-based CHIKV nsP2 protease reporter assay; also: nearly all actives have a fitted effect of over 70% in size
CHIKV NSP2 FL = Selectivity profile for inhibitors of NSP2Pro chikungunya virus (CHIKV): Full length NSP2 enzyme counterscreen (CHIKV-NSP2). shares compounds with nsP2pro inh. Full-length CHIKV NSP2 protease enzymatic counterscreen. Potency, µM (titrated, usually from 50.7 µM), most hits filed as inhibitors. 410 tested, 39% active. AID 1964101, 2024; also: nearly all actives have a fitted effect of over 65% in size
Furin counterscr = Selectivity profile for inhibitors of NSP2Pro chikungunya virus (CHIKV): Human furin counterscreen. shares compounds with nsP2pro inh. Recombinant human furin enzymatic counterscreen, fluorogenic substrate. Potency, µM (highest dose often 50.6 µM), actives largely listed as inhibitors. 410 tested, 6% active. AID 1964102, 2024
nsP2 NS23 pep = Selectivity profile for inhibitors of NSP2Pro chikungunya virus (CHIKV): Endogenous NS2/3 peptide Counterscreen | shares compounds with nsP2pro inh | Purified CHIKV nsP2 protease, endogenous NS2/3 peptide cleavage | Potency, µM (titrated, usually from 51 µM), hits mostly inhibitors | 410 tested, 34% active; also: nearly all actives have a fitted effect of over 55% in size
Papain cs = Selectivity profile for inhibitors of NSP2Pro chikungunya virus (CHIKV): Papain Counterscreen. shares compounds with nsP2pro inh. purified papain protease activity, enzymatic inhibition. Potency, µM (top dose mostly 51 µM), actives largely listed as inhibitors. 410 tested, 5% active
Target sequence (P00784 whole entry, looked up): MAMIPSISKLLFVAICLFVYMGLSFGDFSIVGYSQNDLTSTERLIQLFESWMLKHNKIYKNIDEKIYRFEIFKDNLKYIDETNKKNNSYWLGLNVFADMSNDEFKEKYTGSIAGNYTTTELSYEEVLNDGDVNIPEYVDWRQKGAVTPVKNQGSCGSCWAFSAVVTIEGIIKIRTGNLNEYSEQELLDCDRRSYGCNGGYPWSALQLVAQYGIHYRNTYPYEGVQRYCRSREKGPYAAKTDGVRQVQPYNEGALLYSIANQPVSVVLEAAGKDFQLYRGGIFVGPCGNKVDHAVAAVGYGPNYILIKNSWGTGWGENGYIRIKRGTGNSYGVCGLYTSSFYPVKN
nsP2pro confirm = Confirmatory qHTS for inhibitors of NSP2Pro chikungunya virus (CHIKV) | shares compounds with nsP2pro inh | CHIKV nsP2 protease enzymatic activity, qHTS | Potency, µM (doses to about 25.5 µM), actives largely listed as inhibitors | 410 tested, 43% active; also: nearly all actives have a fitted effect of over 75% in size
HCV NS3 4A cs = Selectivity profile for inhibitors of NSP2Pro chikungunya virus (CHIKV): NS34A-HCV Counterscreen | HCV NS3/4A protease biochemical counterscreen | Potency, µM (doses to about 50.9 µM), hits mostly inhibitors | shares compounds with nsP2pro inh | AID 1964106, 2024 | 410 tested, 20% active; also: nearly all actives have a fitted effect of over 55% in size
Of the large screens only hits and unclear results are named; the others gave an inactive call (follow-up assays come after a bar, where shown); ! = repeats disagree. This is one part of a sample in which hits are shown more often than they occur. Calls follow the shape of the full dose curve.

Cc1c(N2C(=O)c3ccc(C(=O)O)cc3C2=O)c(=O)n(-c2ccccc2)n1C	none
Cc1cc(C)nc(NC(=S)N2CCN(c3ccc4nsnc4c3)CC2)c1	nsP2pro inh 3.2µM | nsP2 cell sec 16µM | CHIKV NSP2 FL 7.3µM | Furin counterscr inactive | nsP2 NS23 pep 12µM | Papain cs inactive | nsP2pro confirm 9µM | HCV NS3 4A cs inconclusive
COCC1CN(C)CC12CCN(Cc1cccnc1)CC2 (stereo not drawn)	none
Cc1cc2c(cc1N1C(=O)c3cccc4c(CCCO)ccc(c34)C1=O)n(C)c(=O)n2C	none
O=C1CCN(C(=O)CCc2nc3ccccc3s2)CCCCCCN1	none
CCOc1ccccc1NC(=O)C1=C(C)Nc2ncnn2C1c1sccc1C (stereo not drawn)	none
O=[S+]1([O-])N=C(Oc2cccnc2)c2ccccc21	none
NCC(=O)Nc1cncc(-c2nn3c(=O)cc(N4CCNCC4)nc3s2)c1	none
CCOC(=O)COc1ccc(C2C(C(=O)OC)=C(C)NC3=C2C(=O)c2ccccc23)cc1Cl (stereo not drawn)	none
O=[N+]([O-])c1cc(S(=O)(=O)Nc2ccc(O)c3ccccc23)ccc1Cl	nsP2pro inh 5µM | nsP2 cell sec inconclusive | CHIKV NSP2 FL 16µM | Furin counterscr inactive | nsP2 NS23 pep 12µM | Papain cs inconclusive | nsP2pro confirm 5.7µM | HCV NS3 4A cs inactive
CC(C)(C)OC(=O)N1CCN(c2ccc(NCc3cc(-c4ccc(C#N)cc4)co3)cc2)CC1	none
CC[C@@]1(O)C[C@H](O[C@H]2C[C@H](N(C)C)[C@H](O[C@H]3C[C@H](O)[C@H](O[C@H]4CCC(=O)[C@H](C)O4)[C@H](C)O3)[C@H](C)O2)c2c(cc3c(c2O)C(=O)c2c(O)cccc2C3=O)[C@@H]1C(=O)OC	nsP2pro inh inconclusive | nsP2 cell sec inactive | CHIKV NSP2 FL inconclusive | Furin counterscr inactive | nsP2 NS23 pep inconclusive | Papain cs inactive | nsP2pro confirm inconclusive | HCV NS3 4A cs inactive
COc1ccccc1-c1csc2ncnc(Sc3nnnn3C)c12	none
CCC(=O)c1cc(-c2ccc(Cl)cc2)n(-c2ccc(S(N)(=O)=O)cc2)c1C	none
Cc1ccc(CNC(=O)c2cc3sccc3n2Cc2ccc(F)cc2)cc1	none
COc1ccccc1NC(=O)Nc1ccc2ccccc2c1	none
Cc1nn(-c2ccc(F)cc2)c(C)c1[C@@H]1C=C[C@@H](NCc2ccc(C(C)C)cc2)C1	none
CCCS(=O)(=O)N1CCC(F)(c2nc(CC(C)C)no2)CC1	none
CC(C)c1ccc(S(=O)(=O)N2CCN(CC(=O)Nc3ccccc3C(F)(F)F)CC2)cc1	none
O=C(Nc1ccc(F)c(Cl)c1)C1=NO[C@@H]2CN(CCc3ccccc3)C[C@H]12	none
O=C(NC1CCCCC1)N[C@H]1CO[C@H]2[C@@H]1OC[C@@H]2n1nnnc1-c1ccc2c(c1)OCO2	nsP2pro inh 2.82µM | nsP2 cell sec inactive | CHIKV NSP2 FL 18.3µM | Furin counterscr 16.3µM | nsP2 NS23 pep 16.3µM | Papain cs inactive | nsP2pro confirm 4.49µM | HCV NS3 4A cs inconclusive
Cc1c(Cl)cccc1NC(=O)c1cc2sccc2n1Cc1ccc(F)cc1	nsP2pro inh 7.9µM | nsP2 cell sec inconclusive | CHIKV NSP2 FL 5.8µM | Furin counterscr inactive | nsP2 NS23 pep 16µM | Papain cs inactive | nsP2pro confirm 8µM | HCV NS3 4A cs 8.2µM
Cc1c(C(=O)OC2CCCCC2)[nH]c2c1C(=O)CC(c1ccccc1Cl)C2 (stereo not drawn)	none
O=C(O)c1ccccc1Nc1cc(Cl)ccc1C(=O)O	none
CCOC(=O)c1nnc2c(-c3ccc(OC)cc3)c(C)nn2c1N	none
O=C(O)C(S)C(S)C(=O)O (stereo not drawn)	nsP2pro inh 8.81µM | nsP2 cell sec inactive | CHIKV NSP2 FL inconclusive | Furin counterscr inactive | nsP2 NS23 pep inconclusive | Papain cs inconclusive | nsP2pro confirm inconclusive | HCV NS3 4A cs inactive
C=C1C(=O)O[C@@H]2C[C@H](C)[C@@H]3CC(=O)C(C)=C3C[C@H]12	nsP2pro inh 0.442µM | nsP2 cell sec inconclusive | CHIKV NSP2 FL inconclusive | Furin counterscr inactive | nsP2 NS23 pep inconclusive | Papain cs inactive | nsP2pro confirm inconclusive | HCV NS3 4A cs inactive
O=C(NC1CCCCC1)O[C@@H]1CO[C@H]2[C@@H]1OC[C@@H]2n1nnnc1SCc1ccco1	nsP2pro inh 0.45µM | nsP2 cell sec inactive | CHIKV NSP2 FL 2.9µM | Furin counterscr inconclusive | nsP2 NS23 pep 6.5µM | Papain cs inactive | nsP2pro confirm 0.9µM | HCV NS3 4A cs inconclusive
CCOc1cn(-c2ccc(F)cc2C)nc1C(=O)Nc1ccc(Oc2ccnc3cc(OC)c(OC)cc23)c(F)c1	none
CN1CCN(c2ccc(Nc3cc(-c4cccc(-n5ccc6cc(C7CC7)cc(F)c6c5=O)c4CO)cn(C)c3=O)nc2)CC1	nsP2pro inh inconclusive | nsP2 cell sec inactive | CHIKV NSP2 FL inactive | Furin counterscr inactive | nsP2 NS23 pep inactive | Papain cs inconclusive | nsP2pro confirm inactive | HCV NS3 4A cs inactive
CCOC(=O)c1c(Oc2ccc(C(C)=O)cc2)nnc(-c2ccccc2)c1-c1ccccc1	none
CC(CNC(=O)c1ccc(Nc2nc3ccccc3n3nnnc23)cc1)c1ccccc1 (stereo not drawn)	none
Cc1ccc(C(=O)N2CCN(c3ccc([N+](=O)[O-])cc3)CC2)cc1Cl	none
COCCn1c(C)nnc1-c1cc(-c2ccc(OC)c(OC)c2)ccn1	none
COC(=O)[C@@H]1Cc2ncn(Cc3ccccc3)c2CN1C(=O)c1cccs1	none
COc1cc(CO)ccc1O[C@@H]1O[C@H](CO)[C@@H](O)[C@H](O)[C@H]1O	none
COc1cccc2c1C(=O)c1c(O)c3c(c(O)c1C2=O)C[C@@](O)(C(=O)CO)C[C@@H]3O[C@H]1C[C@H](N)[C@H](OC2CCCCO2)[C@H](C)O1 (stereo partly drawn)	none
CCCN(CCC)C(=O)CSc1c2c(nc3ccc(Cl)cc13)CCCC2	none
